Measurements reported in PubChem BioAssay AID1159580 (chemical genetic matrix, 2015).
Values joined by “and” are separate entries in the source; they are usually repeats but may differ in a detail not shown here. Identical values can stand only once. The whole screen tested about 5,500 compounds, of which about 2,000 (36%) were called active. Another 18% or so got no clear call; they are omitted. Rule as the data show it: active = normalized growth mostly below about 0.91 (no sharp cut-off); inconclusive = no clear call, values can overlap the other calls; inactive = mostly above about 0.92. The list shows a part of the results.

Test: chemical genetic growth profiling, strain panel (AID 1159580);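 also: tested at 20 µM; growth read once vehicle control cultures reached saturation at 30 °C; 1 = growth at the plate median or of vehicle wells; lower values mean less growth of the strain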
Conditions: S. cerevisiae deletion strains, growth OD

Measured: normalized growth

NC(=O)c1cc([N+](=O)[O-])cc([N+](=O)[O-])c1
active: locus YDR137W, strain rgp1, stronger effect = lower value 1.25 [resistant] | locus YDR195W, strain ref2 0.78 | locus YDR392W, strain spt3, stronger effect = lower value 0.633 | locus YER155C, strain BEM2 (second series), stronger effect = lower value 0.788
inactive: locus YAL021C, strain ccr4, stronger effect = lower value 1.03 | locus YAL026C, strain drs2, stronger effect = lower value 0.962 | locus YAL030W, strain snc1, stronger effect = lower value 1.01 | locus YBL061C, strain skt5, stronger effect = lower value 1.02 | locus YBR009C, strain hhf1, stronger effect = lower value 0.972 | locus YBR021W, strain FUR4, stronger effect = lower value 0.99 | locus YBR023C, strain chs3, stronger effect = lower value 1.02 | locus YBR171W, strain sec66, stronger effect = lower value 1.04 | locus YBR229C, strain ROT2, stronger effect = lower value 1.02 | locus YBR231C, strain swc5, stronger effect = lower value 0.991 | locus YBR279W, strain paf1, stronger effect = lower value 1.03 | locus YCL011C, strain gbp2, stronger effect = lower value 1.02 | locus YCL016C, strain dcc1, stronger effect = lower value 1.05 | locus YCL029C, strain bik1, stronger effect = lower value 0.983 | locus YCL061C, strain MRC1, stronger effect = lower value 1.01 | locus YCL069W, strain vba3, stronger effect = lower value 1.02 | locus YCR088W, strain abp1, stronger effect = lower value 1.02 | locus YDL005C, strain med2, stronger effect = lower value 1.03 | locus YDL035C, strain GPR1, stronger effect = lower value 0.992 | locus YDL040C, strain nat1, stronger effect = lower value 1.01 | locus YDL074C, strain BRE1, stronger effect = lower value 0.986 | locus YDL101C, strain DUN1, stronger effect = lower value 0.989 | locus YDL134C, strain PPH21, stronger effect = lower value 1.01 | locus YDL185W, strain tfp1, stronger effect = lower value 0.974 | locus YDL192W, strain arf1, stronger effect = lower value 0.986 | locus YDR001C, strain nth1, stronger effect = lower value 1.01 | locus YDR069C, strain doa4, stronger effect = lower value 0.979 | locus YDR101C, strain arx1, stronger effect = lower value 0.982 | locus YDR159W, strain sac3, stronger effect = lower value 1.04 | locus YDR162C, strain NBP2, stronger effect = lower value 0.992 | locus YDR297W, strain sur2, stronger effect = lower value 1 | locus YDR318W, strain mcm21, stronger effect = lower value 0.974 | locus YDR334W, strain swr1, stronger effect = lower value 1.03 | locus YDR335W, strain msn5, stronger effect = lower value 1.02 | locus YDR388W, stronger effect = lower value 0.996 | locus YDR502C, strain sam2, stronger effect = lower value 0.983 | locus YEL003W, strain gim4, stronger effect = lower value 0.961 | locus YEL037C, strain rad23, stronger effect = lower value 1.01 | locus YEL061C, strain CIN8 (second series), stronger effect = lower value 1.02 | locus YEL061C, strain CIN8, stronger effect = lower value 1.01 | locus YER015W, strain faa2, stronger effect = lower value 1.02 | locus YER016W, strain bim1, stronger effect = lower value 0.999 | locus YER110C, stronger effect = lower value 0.979 | locus YER111C, strain swi4, stronger effect = lower value 1.04 | locus YER155C, strain BEM2, stronger effect = lower value 1.01 | locus YER167W, strain BCK2, stronger effect = lower value 1.02 | locus YFR010W, strain ubp6, stronger effect = lower value 0.995 | locus YGL078C, strain dbp3, stronger effect = lower value 0.995 | locus YGL086W, strain mad1, stronger effect = lower value 0.968 | locus YGL167C, strain pmr1, stronger effect = lower value 1.02 | locus YGL173C, strain kem1, stronger effect = lower value 1.01 | locus YGL227W, strain vid30, stronger effect = lower value 1.02 | locus YGL240W, strain doc1, stronger effect = lower value 0.969 | locus YGL248W, strain PDE1, stronger effect = lower value 1.02 | locus YGL253W, strain hxk2, stronger effect = lower value 0.994 | locus YGR078C, strain PAC10, stronger effect = lower value 1 | locus YGR135W, strain pre9, stronger effect = lower value 0.978 | locus YGR252W, strain gcn5, stronger effect = lower value 0.906 | locus YHR013C, strain ard1, stronger effect = lower value 1.09 | locus YHR027C, strain rpn1, stronger effect = lower value 0.997 | locus YHR030C, strain SLT2, stronger effect = lower value 1.02 and 0.959 | locus YHR079C, strain IRE1 (second series), stronger effect = lower value 0.996 | locus YHR079C, strain IRE1, stronger effect = lower value 0.955 | locus YHR094C, strain hxt1, stronger effect = lower value 0.954 | locus YHR129C, strain ARP1, stronger effect = lower value 1.02 | locus YHR142W, strain chs7, stronger effect = lower value 1.01 | locus YHR200W, strain rpn10, stronger effect = lower value 0.997 | locus YIL066C, strain RNR3, stronger effect = lower value 1.01 | locus YIL073C, strain SPO22, stronger effect = lower value 0.993 | locus YIL125W, strain kgd1, stronger effect = lower value 1 | locus YIR030C, strain dcg1, stronger effect = lower value 1 | locus YJL092W, strain hpr5, stronger effect = lower value 1.02 | locus YJL095W, strain BCK1 (second series), stronger effect = lower value 1.01 | locus YJL095W, strain BCK1, stronger effect = lower value 0.994 and 0.966 | locus YJL115W, strain asf1, stronger effect = lower value 1.02 | locus YJL129C, strain trk1, stronger effect = lower value 1.1 | locus YJL134W, strain LCB3, stronger effect = lower value 1.01 | locus YJL154C, strain vps35, stronger effect = lower value 1.03 | locus YJL164C, strain tpk1, stronger effect = lower value 0.977 | locus YJL166W, strain qcr8, stronger effect = lower value 1 | locus YJL168C, strain set2, stronger effect = lower value 0.997 | locus YJL187C, strain SWE1 (second series), stronger effect = lower value 1.01 | locus YJL187C, strain SWE1, stronger effect = lower value 1.03 | locus YJR043C, strain POL32, stronger effect = lower value 0.967 | locus YJR066W, strain TOR1, stronger effect = lower value 0.918
